# Records with an inconclusive call do not appear. The source made the active and inactive calls.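 Rule for the calls, unless noted: active = viability at or under a set limit in both replicates, limit being median viability minus 3 SD (cut at about 48% in these data, passing the limit was not always enough); inconclusive = at or under the limit in just one replicate; inactive = at or above the limit in both replicates.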
# Legend:
# [1] = Her2 expression decrease, cell viability multiplex – SKBR3 breast tumor cells, AlphaScreen, ATP viability, primary screen (AID 461;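 active = Her2 level under about 52% in both replicate screens, with viability over 70% of control, limit read from the data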;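 for Her2 level: lower value means less Her2 protein in the cells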;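 for viability: percent of carrier control wells set as 100% viability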); details: SKBR3 Her2 protein level, 18-24 h, measured here: SKBR3 viability, ATP luminescence, at 10 µM
# [2] = target: Receptor tyrosine-protein kinase erbB-2 (Homo sapiens) (UniProt P04626); experiment: as above; details: 18-24 h, at 10 µM, stronger effect = lower value
# [3] = reduced viability of SK-BR-3 breast cancer cells – cell-based, 24 h, human, pilot screen (AID 572;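 active = viability at or below 10% of carrier control in both of two separate runs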;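 note: compound exposure lasted between 18 and 24 h rather than exactly 24 h; 100% = carrier-treated control wells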); details: SK-BR-3 viability, CellTiter-Glo luminescence, at 10 µM, stronger effect = lower value
# [4] = HUVEC growth inhibition – cell-based, human, primary screen (AID 575;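 active = viability at or below 30% in both replicate assays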;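 note: 100% = median of untreated cell wells with 0.1% DMSO on each plate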); details: HUVEC proliferation, CellTiter-Glo luminescence, 72 h; at 10 µM; stronger effect = lower value
# [5] = H69AR cell proliferation blockers – human, duplicate replicates, primary screen (AID 580); details: H69AR lung tumor cells viability, ATP luminescence, 72 h; at 10 µM; stronger effect = lower value;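 note: 100% = mean luminescence of untreated wells and 0% = no signal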
# [6] = MRP1 drug-resistance reversers in H69AR cells – cell-based, doxorubicin co-treatment, pilot screen (AID 601;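 active = viability loss from added drug above about 55%, and viability with drug at most 40%, in both replicates, limit read from the data, passing the limit was not always enough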); details: CellTiter-Glo, 72 h, at 10 µM; for differential viability (reversal): stronger effect = higher value
# [7] = yeast transport mutant growth inhibition pilot in 384-well plates, post-Golgi transport modulator project (AID 636; in the data active = inhibition above about 31%); details: absorbance 615 nm, about 18 h, stronger effect = higher value
# [8] = growth suppression of yeast trafficking mutant, preliminary HTS, modulators of trafficking downstream of Golgi apparatus project, 1536-format plate, OD 615 nm (AID 637; in the data active = inhibition above about 30%); details: yeast transport mutant growth, absorbance 615 nm, 18 h; stronger effect = higher value
# [9] = S. cerevisiae growth inhibition in permissive medium (OD615), pilot counter-assay for S. cerevisiae lifespan shortening project, permissive growth control (AID 705;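 active = growth inhibition above 25% in both replicates, a cutoff set 3 SD above the mean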); details: OD615, 24 h, at 10 µM, stronger effect = higher value
# [10] = S. cerevisiae growth inhibition in restrictive medium, OD615, pilot screen, restrictive growth control, yeast lifespan reduction project (AID 706;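 active = growth inhibition above a set limit, 3 SD over mean compound inhibition, in both replicates, cut at about 43% in these data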;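 note: modified DeaD lifespan yeast strain shifted to restrictive glucose medium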); details: OD615, 48 h, at 10 µM, stronger effect = higher value
# [11] = doxorubicin toxicity protection in MRP-1 cells – H69AR cells, CellTiter-Glo, duplicate, MRP-1 activator project, pilot screen (AID 807;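 active = viability increase at or above a cutoff of the median across tested compounds plus 3 SD, cut at about 8.5% in these data, passing the limit was not always enough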;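 note: compound pretreatment 18-22 h then 72 h combined with doxorubicin; 0% = doxorubicin alone and 100% = vehicle without doxorubicin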); details: H69AR viability with doxorubicin, CellTiter-Glo luminescence; at 10 µM; stronger effect = higher value
# [12] = viability of HCT116 without oncogenic beta-catenin – human colon tumor cells, pilot screen (AID 823;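 active = cell viability at or below a set limit in both duplicate runs, the limit being the all-compound median minus 4 SD, cut at about 23% in these data, passing the limit was not always enough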;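 note: 0% = wells killed by 20 µM Hyamine and 100% = untreated DMSO cell wells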); details: HCT116 beta-catenin knockout viability, CellTiter-Glo, 60 h; at 10 µM; stronger effect = lower value
# [13] = viability of PTEN-null HCT116 cells – cell-based, HCT116 clonal line, CellTiter-Glo, pilot screen (AID 824;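 active = viability at or below 27.92% in each of two runs, the all-compound median minus 4 SD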;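 note: 0% = 20 µM Hyamine control and 100% = vehicle cell control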); details: HCT116 PTEN-deleted viability, 60 h, at 10 µM, stronger effect = lower value
# [14] = RAM pathway blockade in budding yeast – dse1pr::URA3 reporter, 5-FOA selection, pilot screen (AID 869;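 active = inhibition over a set limit, the all-compound mean plus 3 SD, in both replicate runs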;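 note: 0% = DMSO wells with no growth and 100% = 10 µM 1-NA-PP1 with full growth; RAM network block rescues cells from 5-FOA so hits raise OD615 growth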); details: S. cerevisiae dse1pr::URA3 5-FOA growth, OD615, 2 d; at 10 µM; stronger effect = higher value; strain carries analog-sensitive mutant Cbk1 kinase
# [15] = RAM signaling pathway blockade in yeast – S. cerevisiae, Pdr1DBD-CYC8 efflux-inhibited sensitized strain, primary screen (AID 1298;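 active = RAM network inhibition above 8.4% in each of two replicates, 3 SD over the compound average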;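 note: 0% = DMSO untreated cells without growth and 100% = 10 µM 1-NA-PP1 full growth; higher means more yeast growth rescued from 5-FOA killing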); details: S. cerevisiae cbk1-as DSE1-URA3 strain, 5-FOA growth OD615, 2 d; at 50 µM; stronger effect = higher value
# [16] = H69AR cells + 2 uM doxorubicin, measured here: viability with 2 uM doxorubicin, stronger effect = lower value
# [17] = H69AR cells, compound alone cytotoxicity
# Chain of Receptor tyrosine-protein kinase erbB-2 (Homo sapiens) (P04626 whole entry, looked up): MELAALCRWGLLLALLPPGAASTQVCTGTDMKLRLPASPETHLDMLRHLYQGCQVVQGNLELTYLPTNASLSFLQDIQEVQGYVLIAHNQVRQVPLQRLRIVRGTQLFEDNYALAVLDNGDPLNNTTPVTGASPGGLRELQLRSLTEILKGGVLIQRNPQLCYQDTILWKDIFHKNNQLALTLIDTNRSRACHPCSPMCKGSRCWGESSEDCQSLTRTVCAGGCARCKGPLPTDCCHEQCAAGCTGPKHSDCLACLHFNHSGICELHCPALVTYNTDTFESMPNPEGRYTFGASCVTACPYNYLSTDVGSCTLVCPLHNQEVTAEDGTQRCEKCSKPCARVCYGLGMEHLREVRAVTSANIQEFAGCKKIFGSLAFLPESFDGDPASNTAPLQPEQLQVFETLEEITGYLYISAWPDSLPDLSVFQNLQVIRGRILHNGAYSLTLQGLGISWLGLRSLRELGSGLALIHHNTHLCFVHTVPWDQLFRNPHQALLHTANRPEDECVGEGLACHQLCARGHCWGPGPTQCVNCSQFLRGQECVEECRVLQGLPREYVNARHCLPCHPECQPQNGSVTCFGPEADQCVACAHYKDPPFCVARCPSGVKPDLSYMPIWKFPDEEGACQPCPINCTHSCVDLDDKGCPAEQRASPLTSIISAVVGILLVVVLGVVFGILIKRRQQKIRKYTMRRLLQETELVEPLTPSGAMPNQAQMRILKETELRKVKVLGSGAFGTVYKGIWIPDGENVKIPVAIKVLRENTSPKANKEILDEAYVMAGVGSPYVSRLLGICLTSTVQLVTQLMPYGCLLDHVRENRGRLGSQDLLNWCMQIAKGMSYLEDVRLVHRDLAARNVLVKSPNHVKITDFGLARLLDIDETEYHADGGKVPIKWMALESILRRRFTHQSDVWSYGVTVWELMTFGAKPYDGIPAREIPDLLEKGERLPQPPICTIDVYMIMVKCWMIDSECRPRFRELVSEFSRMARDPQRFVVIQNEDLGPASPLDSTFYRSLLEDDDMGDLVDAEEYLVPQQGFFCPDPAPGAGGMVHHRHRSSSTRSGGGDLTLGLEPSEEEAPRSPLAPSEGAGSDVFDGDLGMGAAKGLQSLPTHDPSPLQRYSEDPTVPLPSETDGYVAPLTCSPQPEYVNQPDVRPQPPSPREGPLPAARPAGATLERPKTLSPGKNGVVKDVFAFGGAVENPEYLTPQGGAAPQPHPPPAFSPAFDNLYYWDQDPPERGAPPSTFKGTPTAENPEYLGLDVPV
SMILES,viability [1],Her2 level [2],viability [3],viability [4],viability [5],differential viability (reversal) ([6]; H69AR cells + 2 uM doxorubicin),"viability [6, 16]","viability [6, 17]",inhibition [7],inhibition [8],growth inhibition [9],growth inhibition [10],viability increase [11],viability [12],viability [13],inhibition [14],RAM network inhibition [15]
CC(=NCC1CCNCC1)C1=C(O)CC(C)(C)CC1=O,79%,95.5% (inactive),79% (inactive),107% (inactive),106% (inactive),13.4% (inactive),92.4%,106%,-4.73% (inactive),2.3% (inactive),10% (inactive),5.17% (inactive),-2.21% (inactive),91.2% (inactive),97.3% (inactive),0.485% (inactive),-1.02% (inactive)
COc1ccc(NC(=O)CSc2nc3c(c(=O)n2-c2ccccc2OC)SCC3)cc1,102%,110% (inactive),102% (inactive),87.4% (inactive),89.7% (inactive),-5.71% (inactive),95.4%,89.7%,-1.6% (inactive),-5.5% (inactive),1.7% (inactive),-1.84% (inactive),-0.32% (inactive),99% (inactive),98.9% (inactive),2.67% (inactive),3.97% (inactive)
CCOc1ccc(C2CC(c3ccccc3C)n3nc(N)nc3N2)cc1 (stereo not drawn),87.5%,93.5% (inactive),87.5% (inactive),87.9% (inactive),87.9% (inactive),-14.3% (inactive),102%,87.9%,-2.82% (inactive),-3% (inactive),-4.05% (inactive),0.985% (inactive),-1.27% (inactive),93.8% (inactive),83.3% (inactive),1.23% (inactive),5.2% (inactive)
CC(C)Sc1nc2c(c(=O)n1-c1ccc(F)cc1)SCC2,114%,124% (inactive),114% (inactive),87.6% (inactive),88.5% (inactive),7.33% (inactive),81.1%,88.5%,-4.27% (inactive),-4.35% (inactive),-4.45% (inactive),-19.7% (inactive),-2.6% (inactive),84.6% (inactive),87.1% (inactive),0.61% (inactive),7.83% (inactive)
CCOC(=O)c1sc(NC(=O)c2noc3c2CCCC3)c(C(=O)OCC)c1C,69.5%,83% (inactive),69.5% (inactive),85% (inactive),67.8% (inactive),-13.2% (inactive),81%,67.8%,1.41% (inactive),-4.17% (inactive),-0.315% (inactive),-5.25% (inactive),-3.88% (inactive),55.2% (inactive),55.8% (inactive),0.47% (inactive),2.96% (inactive)
O=C(c1ccc(Cl)s1)N1CCN(c2nc3ccccc3s2)CC1,84%,78% (inactive),84% (inactive),69.4% (inactive),85.9% (inactive),-0.215% (inactive),86.1%,85.9%,-3.47% (inactive),2.5% (inactive),3.6% (inactive),-3.27% (inactive),0.2% (inactive),81% (inactive),83.7% (inactive),2.66% (inactive),2.18% (inactive)
CC1(C)CC(=O)N(CC(=O)NCc2ccccc2)c2ccccc2S1(=O)=O,78.5%,112% (inactive),78.5% (inactive),106% (inactive),92.6% (inactive),-8.55% (inactive),101%,92.6%,-4.67% (inactive),-1.33% (inactive),-3.67% (inactive),6.21% (inactive),-1.93% (inactive),107% (inactive),100% (inactive),0.485% (inactive),3.51% (inactive)
O=C(O)c1ccc2c(c1)C(=O)N(c1ccc(Cl)cn1)C2=O,98%,111% (inactive),98% (inactive),105% (inactive),87.2% (inactive),-0.91% (inactive),88.2%,87.2%,-5.47% (inactive),0.33% (inactive),-12.8% (inactive),-10.8% (inactive),-2.33% (inactive),102% (inactive),96.2% (inactive),1.22% (inactive),-0.74% (inactive)
COc1ccc(-c2nc3c(n2O)CCC/C3=N\O)cc1,89.5%,88.5% (inactive),89.5% (inactive),67.4% (inactive),86.5% (inactive),5% (inactive),81.5%,86.5%,-1.43% (inactive),0.33% (inactive),1.93% (inactive),4.75% (inactive),-4.71% (inactive),94.2% (inactive),96% (inactive),0.805% (inactive),3.84% (inactive)
O=C(CCN1C(=O)c2ccccc2C1=O)NCCN1CCOCC1,105%,119% (inactive),105% (inactive),86.3% (inactive),95.3% (inactive),-5.16% (inactive),101%,95.3%,1.95% (inactive),-9.5% (inactive),-11.9% (inactive),-6.59% (inactive),0.61% (inactive),93.8% (inactive),104% (inactive),0.42% (inactive),2.35% (inactive)
O=C(C1CCN(c2nnc(-n3cccc3)s2)CC1)N1CCc2ccccc2C1,88%,93.5% (inactive),88% (inactive),58.6% (inactive),77.9% (inactive),1.77% (inactive),76.1%,77.9%,-0.26% (inactive),-6% (inactive),1.58% (inactive),1.25% (inactive),-1.4% (inactive),97% (inactive),94.1% (inactive),3.21% (inactive),6.43% (inactive)
COc1ccc(CC(=O)NCc2nnc(SCC(=O)Nc3nccs3)n2-c2ccccc2)cc1,99.5%,98% (inactive),99.5% (inactive),98.4% (inactive),96.6% (inactive),2.73% (inactive),93.9%,96.6%,-4.4% (inactive),-3.67% (inactive),-3.97% (inactive),7.4% (inactive),-1.27% (inactive),102% (inactive),96.7% (inactive),1.48% (inactive),6.87% (inactive)
O=S(=O)(c1ccccc1)N1CCN(S(=O)(=O)c2ccccc2)C1,83.5%,102% (inactive),83.5% (inactive),97.5% (inactive),95.8% (inactive),7.07% (inactive),88.7%,95.8%,-3.21% (inactive),-4.5% (inactive),-7.65% (inactive),6.15% (inactive),-1.27% (inactive),93.8% (inactive),93.5% (inactive),-0.14% (inactive),3.22% (inactive)
Cc1nnc(NC(=O)CSc2cn(CCNC(=O)c3ccccc3)c3ccccc23)s1,83.5%,106% (inactive),83.5% (inactive),75.5% (inactive),80.4% (inactive),13.6% (inactive),66.8%,80.4%,-3.2% (inactive),-4.17% (inactive),3.24% (inactive),17% (inactive),-0.89% (inactive),93.5% (inactive),88% (inactive),-0.12% (inactive),1.15% (inactive)
COc1ccc(OC)c(C2C(C(=O)Nc3ccc(F)cc3)=C(C)Nc3nc(CCCO)nn32)c1 (stereo not drawn),101%,120% (inactive),101% (inactive),91% (inactive),101% (inactive),5.54% (inactive),95.4%,101%,0.13% (inactive),-0.83% (inactive),-9.55% (inactive),7.19% (inactive),-0.62% (inactive),99.6% (inactive),99.1% (inactive),-1.06% (inactive),-0.42% (inactive)
CC(OC(=O)C1CC=CCC1C(N)=O)C(Cl)=C(Cl)Cl (stereo not drawn),88%,105% (inactive),88% (inactive),80.8% (inactive),93.7% (inactive),7.14% (inactive),86.5%,93.7%,6.1% (inactive),1.31% (inactive),-2.97% (inactive),-1.67% (inactive),0.52% (inactive),103% (inactive),105% (inactive),0.055% (inactive),2.45% (inactive)
Cn1c(=O)c(=O)n(C)c2cc(S(=O)(=O)CCC(=O)N3CCOCC3)ccc21,88.5%,84% (inactive),88.5% (inactive),106% (inactive),95% (inactive),-6.71% (inactive),102%,95%,-0.4% (inactive),12.5% (inactive),-2.16% (inactive),-4.52% (inactive),-2.26% (inactive),103% (inactive),102% (inactive),0.99% (inactive),6.32% (inactive)
COc1ccccc1N(CC(=O)Nc1cccnc1)S(C)(=O)=O,94.5%,108% (inactive),94.5% (inactive),89.8% (inactive),89.3% (inactive),1.5% (inactive),87.8%,89.3%,0.81% (inactive),-3.28% (inactive),-5.2% (inactive),13.5% (inactive),-1.31% (inactive),103% (inactive),97.2% (inactive),2.62% (inactive),3.47% (inactive)
Cc1ccc(-c2nc3cc(NC(=O)C(C)C)ccc3o2)cc1,87%,112% (inactive),87% (inactive),73.5% (inactive),82.4% (inactive),-1.22% (inactive),83.6%,82.4%,-1.92% (inactive),-10.3% (inactive),-11.2% (inactive),-21.9% (inactive),-5.7% (inactive),82.6% (inactive),73.5% (inactive),3.04% (inactive),5.12% (inactive)
